Results filed as inconclusive are left out. A call without a number means that no potency is given here. Active and inactive are the calls of the source. Unless noted, the call rests on the fitted dose curve; in most records, active means well fitted curve in the direction sought with a large enough effect; inconclusive means small, poorly fitted or top-dose-only effect, or another doubt; inactive means no such curve, though single readings can be large; an effect the other way counts as inactive or inconclusive.
Assays:
[1] = Cytotoxicity counterscreen for inhibitors of SARS-CoV-2 cell entry (AID 1645845; calls by dose curve; further: nearly all actives have a fitted effect of over 50% in size); conditions: cell viability (SARS-CoV-2 entry assay cells); series mostly up to 57.1 µM
Outline: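 After a 15 min room-temperature ATPLite 1step step, luminescence reflected ATP remaining in HEK293-ACE2 cells exposed to compound for 1 h plus 48 h at 37 C, with percent activity set by cell and no-cell controls.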

Papain (Carica papaya) = Papain (Carica papaya) (UniProt P00784); experiment: Primary qHTS assay for inhibitors of the protease papain (AID 1645873); conditions: papain Z-FR-AMC cleavage, AMC fluorescence; series mostly up to 49.8 µM;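 further: papain turnover of Z-FR-AMC read as the AMC fluorescence gain over 10 min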
[2] = Primary qHTS for inhibitors of nuclear receptor binding SET domain protein 2 (NSD2) in an isogenic RCH-ACV NSD2 p.E1099K mutant (9B) (AID 1645876); conditions: RCH-ACV NSD2 E1099K (9B) viability, CellTiter-Glo, 72 h; series mostly up to 44.9 µM; further: nearly all actives have a fitted effect of over 70% in size; further: potency means the concentration at half of the fitted maximal effect
[3] = Primary qHTS to identify inhibitors of SARS-CoV-2 cell entry (AID 1645846; calls by dose curve; further: nearly all actives have a fitted effect of over 45% in size; further: potency means the concentration at half of the fitted maximal effect); conditions: SARS-CoV-2 pseudovirus cell entry assay, luminescence; activity change, negative = inhibition: at 57.1 µM (top of the series) unless noted; series mostly up to 57.1 µM
Outline: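 Entry measured by luciferase signal 48 h after adding SARS-CoV-2-S pseudotyped MLV particles to HEK293-ACE2 cells preincubated 1 h with compounds. Normalisation: bald particles and spike particles.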

[4] = Primary qHTS for inhibitors of nuclear receptor binding SET domain protein 2 (NSD2) in an RCH-ACV wild type WT cells (2C) (AID 1645877); conditions: RCH-ACV (leukaemia line) NSD2 WT (2C) viability, CellTiter-Glo, 72 h; series mostly up to 44.9 µM; further: potency means the concentration at half of the fitted maximal effect; nearly all actives have a fitted effect of over 70% in size
[5] = target: Rap guanine nucleotide exchange factor 3 (Homo sapiens) (UniProt O95398); experiment: Confirmatory qHTS for antagonist of cAMP-regulated guanine nucleotide exchange factor 3 (EPAC1) (AID 1645880); conditions: EPAC1 Rap1B-BODIPY-GDP exchange, fluorescence; series mostly up to 115 µM; further: nearly all actives have a fitted effect of over 55% in size
Outline: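 Released BODIPY-GDP fluoresces less than Rap1-bound BODIPY-GDP; the signal is followed at 480/540 nm at 5-min intervals over 30 min, after 5 min at room temperature. Reactions contain 100 nM EPAC1, 250 nM RAP1B-BODIPY-GDP and 50 uM GDP; results are normalized to ATA and DMSO.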

Papain (Carica papaya), sequence (P00784 whole entry, looked up, the tested form may be a part): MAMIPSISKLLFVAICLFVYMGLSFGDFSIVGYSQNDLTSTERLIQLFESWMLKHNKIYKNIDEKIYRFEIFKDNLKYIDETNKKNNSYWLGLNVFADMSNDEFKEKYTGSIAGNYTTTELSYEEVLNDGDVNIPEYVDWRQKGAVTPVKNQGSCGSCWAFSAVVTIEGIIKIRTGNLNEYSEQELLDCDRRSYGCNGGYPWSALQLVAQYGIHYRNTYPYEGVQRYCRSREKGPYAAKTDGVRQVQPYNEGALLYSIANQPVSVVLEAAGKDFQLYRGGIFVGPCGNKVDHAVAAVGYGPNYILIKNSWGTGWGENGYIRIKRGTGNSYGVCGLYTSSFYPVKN
Rap guanine nucleotide exchange factor 3 (Homo sapiens), sequence (O95398 whole entry, looked up): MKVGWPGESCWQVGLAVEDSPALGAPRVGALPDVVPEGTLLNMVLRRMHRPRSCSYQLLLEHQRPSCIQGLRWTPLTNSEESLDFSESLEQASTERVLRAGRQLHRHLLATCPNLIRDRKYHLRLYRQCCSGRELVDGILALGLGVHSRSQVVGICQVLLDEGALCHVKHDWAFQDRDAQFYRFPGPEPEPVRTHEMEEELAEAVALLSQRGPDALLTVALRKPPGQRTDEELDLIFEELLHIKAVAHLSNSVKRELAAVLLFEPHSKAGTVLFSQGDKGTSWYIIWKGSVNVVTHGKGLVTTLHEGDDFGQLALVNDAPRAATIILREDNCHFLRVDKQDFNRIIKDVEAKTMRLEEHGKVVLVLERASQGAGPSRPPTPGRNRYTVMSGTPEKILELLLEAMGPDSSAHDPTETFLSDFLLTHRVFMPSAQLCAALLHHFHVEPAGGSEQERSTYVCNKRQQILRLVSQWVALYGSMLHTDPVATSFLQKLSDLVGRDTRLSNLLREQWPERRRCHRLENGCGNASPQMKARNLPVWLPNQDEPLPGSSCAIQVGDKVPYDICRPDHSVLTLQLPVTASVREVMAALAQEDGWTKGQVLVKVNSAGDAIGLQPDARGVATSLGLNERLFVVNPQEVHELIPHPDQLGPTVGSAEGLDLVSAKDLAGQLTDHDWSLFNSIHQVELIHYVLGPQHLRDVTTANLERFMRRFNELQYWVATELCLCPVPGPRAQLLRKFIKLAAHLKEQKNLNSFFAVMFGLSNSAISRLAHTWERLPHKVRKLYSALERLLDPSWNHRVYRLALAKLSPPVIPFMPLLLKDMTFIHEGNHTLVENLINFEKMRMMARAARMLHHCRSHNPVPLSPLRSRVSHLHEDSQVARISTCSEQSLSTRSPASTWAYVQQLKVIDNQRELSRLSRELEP

CC(=O)c1c(O)c(C)c(O)c(Cc2c(O)c3c(c(C(=O)/C=C/c4ccccc4)c2O)OC(C)(C)C=C3)c1O
outcome [1]: inactive | Potency (Papain (Carica papaya)): inactive | Potency [2]: inactive

CCOC(=O)c1ccccc1C(=O)OCC
outcome [1]: inactive | Potency [3]: inactive

C[C@]12CC[C@H]3[C@@H](CC[C@@]45O[C@@H]4C(O)=C(C#N)C[C@]35C)[C@@H]1CC[C@@H]2O
outcome [1]: inactive | Potency [2]: 16.6 µM (active) | Potency [4]: 13.2 µM (active)

CC[C@H]1CN2CC[C@H]1C[C@@H]2[C@@H](O)c1ccnc2ccc(OC)cc12
outcome [1]: inactive | Potency [2]: inactive

C[C@@H]1O[C@@H](O[C@H]2C[C@@H](O)[C@]3(CO)[C@@H]4C(CC[C@]3(O)C2)[C@@]2(O)CC[C@H]([C@@H]3COC(=O)C3)[C@@]2(C)C[C@H]4O)[C@H](O)[C@H](O)[C@H]1O (stereo partly drawn)
Potency (Papain (Carica papaya)): inactive

NNC(N)=O
Potency (Papain (Carica papaya)): inactive

CC(C)(C)c1o[nH]c(=O)c1CC(N)C(=O)O (stereo not drawn)
Potency (Papain (Carica papaya)): inactive

C[N+]1(C)C2CCC1CC(OC(=O)c1c[nH]c3ccccc13)C2 (stereo not drawn)
Potency (Papain (Carica papaya)): inactive

O=C1OC2(c3cc(Br)c(O)cc3Oc3c2cc(Br)c(O)[c]3[Hg])c2ccccc21 (stereo not drawn)
Potency [3]: 10 µM (active) | activity, negative = inhibition [5]: 245% [at 22 µM] (inactive)

NC(CCCCCP(=O)(O)O)C(=O)O (stereo not drawn)
Potency (Papain (Carica papaya)): inactive

NC(=O)COc1c(F)cc(SCCNS(=O)(=O)c2ccccc2)cc1F
Potency (Papain (Carica papaya)): inactive

O=C1C=CC(=O)C=C1
Potency (Papain (Carica papaya)): inactive

CCC1(C)CC(=O)NC(=O)C1
outcome [1]: inactive [at 114 µM] | activity change, negative = inhibition [3]: -21.5% [at 114 µM]

O=C(NCNC(=O)NC1C(=O)NC(=O)N1CO)NC1C(=O)NC(=O)N1CO (stereo not drawn)
outcome [1]: inactive | Potency [3]: inactive
